Compounds with a hit are over-represented: about 3.2% of the library has one in this group of screens.
RE007 growth inh – qHTS Assay for Inhibitors of the HIV-1 protein Vpr; hit rate 0.21% among 360,000; Potency, µM (doses to about 92.2 µM), usual class: inhibitors; S. pombe RE007 Vpr strain, BacTiter-Glo ATP luminescence, 24 h; active = well fitted falling curve with a large enough effect; inconclusive = small, poorly fitted or top-dose-only effect; inactive = no such curve, though single readings can be large or run the other way; note: nearly all actives have a fitted effect of over 50% in size
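Fission yeast strain RE007, carrying one chromosomally integrated HIV-1 vpr copy, was seeded at OD 0.01 in PMG+AL medium with 23 nL pinned compound. After 24 h at 30 °C and 99% humidity, viability was read by BacTiter-Glo luminescence.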
AMA1-RON2 inh – qHTS for Inhibitors of AMA1-RON; Towards Development of Antimalarial Drug Lead: Primary Screen | Plasmodium falciparum AMA1 (3D7) - RON2 peptide interaction | Potency, µM (highest dose often 58.2 µM), most hits filed as inhibitors | AlphaScreen AMA1-biotinylated RON2 peptide binding | hit rate 0.2% among 360,000; note: nearly all actives have a fitted effect of over 45% in size
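AMA1 (3D7) with his tag at 25 nM final met compounds first, then biotinylated RON2 peptide at 25 nM; detection used donor plus acceptor beads, 10 µg/mL apiece, read by AlphaScreen after 30 min at room temperature.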
Sm TGR block – qHTS Assay for the Inhibitors of Schistosoma Mansoni Peroxiredoxins. Schistosoma mansoni thioredoxin glutathione reductase (TGR), Q962Y6. purified TGR, DTNB reduction, TNB absorbance 405 nm. Potency, µM (titrated, usually from 114 µM), most hits filed as inhibitors. hit rate 3% among 360,000. AID 485364, 2010; note: nearly all actives have a fitted effect of over 60% in size
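TGR 20 nM + NADPH 100 uM (dispensed conc.), cpd preinc 15 min RT; start with NADPH (500 uM addition) then DTNB (15 mM addition). Kinetic TNB absorbance, 405 nm filter. Four-parameter Hill fit across titration.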
AmpC inh no detg – qHTS Inhibitors of AmpC Beta-Lactamase (assay without detergent); AmpC nitrocefin hydrolysis, absorbance 480 nm, 0.0001% Triton; hit rate 0.52% among 330,000; Potency, µM (series often up to 57.1 µM), hits mostly inhibitors; AID 485341, 2010; P00811; note: nearly all actives have a fitted effect of over 20% in size
Target sequence (P00811 whole entry, looked up): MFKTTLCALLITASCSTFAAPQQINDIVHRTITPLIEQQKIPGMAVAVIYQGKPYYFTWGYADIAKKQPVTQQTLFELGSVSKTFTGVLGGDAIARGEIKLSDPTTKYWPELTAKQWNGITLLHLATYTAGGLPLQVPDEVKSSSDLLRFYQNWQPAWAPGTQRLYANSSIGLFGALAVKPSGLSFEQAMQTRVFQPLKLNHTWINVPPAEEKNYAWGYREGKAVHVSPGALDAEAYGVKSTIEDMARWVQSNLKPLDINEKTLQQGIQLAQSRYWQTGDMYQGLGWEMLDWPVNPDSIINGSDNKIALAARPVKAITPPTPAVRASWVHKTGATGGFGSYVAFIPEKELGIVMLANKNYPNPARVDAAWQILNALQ
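AmpC (5.3 nM in the dispensed reagent) in 20 mM phosphate pH 7.0 with 0.01% (detergent screen) or 0.0001% Triton X-100 was preincubated with compounds for 15 min at room temperature. Nitrocefin was then added from an 800 uM solution, and hydrolysis was followed at 480 nm.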
AmpC detergent – qHTS Inhibitors of AmpC Beta-Lactamase (assay with detergent); P00811; AmpC hydrolysis of nitrocefin, absorbance 480 nm, 0.01% Triton; Potency, µM (series often up to 114 µM), hits mostly inhibitors; hit rate 0.041% among 370,000; AID 485294, 2010; note: nearly all actives have a fitted effect of over 25% in size
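20 mM phosphate pH 7.0 + 0.01% (detergent screen) or 0.0001% Triton X-100; 5.3 nM AmpC reagent; cpd preinc 15 min RT; nitrocefin (800 uM stock) to start; A480 q20 s × 4 min; Activity was normalised to no-enzyme and no-compound control wells.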
A number is an active result; [ ] = another dose, or the depositor's remark. Unless noted, calls come from the whole dose curve; as a rule, active = well fitted curve in the direction sought with a large enough effect; inconclusive = small, poorly fitted or top-dose-only effect, or another doubt; inactive = no such curve, though single readings can be large; an effect the other way counts as inactive or inconclusive.

For COc1ccc(NC(=O)CN(C)CC(=O)NCc2ccc(C)cc2)cc1 the results were RE007 growth inh inactive, AMA1-RON2 inh inactive, Sm TGR block inactive, AmpC inh no detg inactive and AmpC detergent inactive.
For CCOc1ccc(-c2nnc(SCC(=O)Nc3cccc(Cl)c3C)o2)cc1 the results were Sm TGR block inactive and AmpC detergent inactive.
`COc1ccc(CC(=O)Nc2cc(Cl)ccc2C(=O)O)cc1` gave RE007 growth inh inactive, AMA1-RON2 inh inactive, Sm TGR block inactive, AmpC inh no detg inactive and AmpC detergent inactive.
Cc1ccc(S(=O)(=O)N2CCN(Cc3nc4ccc(C)cc4o3)CC2)c(C)c1 was read as Sm TGR block inactive and AmpC detergent inactive.
For COc1ccc(CSc2nc3ccccc3[nH]2)cc1 the results were RE007 growth inh 32µM, AMA1-RON2 inh inactive, Sm TGR block inactive, AmpC inh no detg inactive and AmpC detergent inactive.
Screening Cc1nc2ccccc2c(=O)n1-c1cccc(NC(=O)c2cccs2)c1 returned RE007 growth inh inactive, AMA1-RON2 inh inactive, Sm TGR block inactive, AmpC inh no detg inactive and AmpC detergent inactive.
Screening O=C(NC(=S)Nc1nc(-c2ccccc2)cs1)c1cccs1 returned RE007 growth inh inactive, AMA1-RON2 inh inactive, Sm TGR block inactive, AmpC inh no detg inactive and AmpC detergent inactive.
c1ccc(CCNc2ccnc3cc4ccccc4cc23)cc1 was read as RE007 growth inh inactive, AMA1-RON2 inh inactive, Sm TGR block inactive, AmpC inh no detg 18µM and AmpC detergent inactive.
For O=C(c1nc2ccc(Cl)cn2c1CNCCn1ccnc1)N1CCCCCCC1 the results were RE007 growth inh inactive, AMA1-RON2 inh inactive, Sm TGR block inactive, AmpC inh no detg inactive and AmpC detergent inactive.
Cc1ccc(N(CC(=O)NCC2CCCO2)C(=O)CCC(=O)Nc2ccccn2)cc1 (stereo unspecified) was read as RE007 growth inh inactive, AMA1-RON2 inh inactive, Sm TGR block inactive, AmpC inh no detg inactive and AmpC detergent inactive.
Cc1ccc(NCc2nnc3n2CCCCC3)cc1Cl was read as Sm TGR block inactive and AmpC detergent inactive.
For O=C1CC(c2ccco2)c2ccc3ccccc3c2N1 (stereo unspecified) the results were RE007 growth inh inactive, AMA1-RON2 inh inactive, Sm TGR block 45µM, AmpC inh no detg inactive and AmpC detergent inconclusive.
Screening COc1cc2c(cc1OC)CN(C(=O)Cc1ccccc1)CC2 returned RE007 growth inh inactive, AMA1-RON2 inh inactive, Sm TGR block inactive, AmpC inh no detg inactive and AmpC detergent inactive.
Cc1nnc(Sc2nc3ccccc3o2)c2ccccc12 was read as RE007 growth inh inactive, AMA1-RON2 inh inactive, Sm TGR block 32µM, AmpC inh no detg inactive and AmpC detergent inactive.
For O=C1CC(c2ccco2)Cc2nc(N3CCc4ccccc4C3)ncc21 (stereo unspecified) the results were RE007 growth inh inactive, AMA1-RON2 inh inactive, Sm TGR block 32µM, AmpC inh no detg inactive and AmpC detergent inconclusive.
O=C(N/N=C/c1ccc([N+](=O)[O-])o1)C(O)c1ccccc1 (stereo unspecified) was read as RE007 growth inh inactive, AMA1-RON2 inh inactive, Sm TGR block 45µM, AmpC inh no detg inactive and AmpC detergent inactive.
CC(C)c1ccc(NC(=O)Cn2c(=O)n(CC3CCC(C(=O)NCCc4ccccc4)CC3)c(=O)c3ccccc32)cc1 (stereo unspecified) was read as Sm TGR block inactive and AmpC detergent inactive.
Oc1ccc(C2Nc3cccc4cccc(c34)N2)c(O)c1 was read as RE007 growth inh inactive, AMA1-RON2 inh inactive, Sm TGR block 50µM, AmpC inh no detg inactive and AmpC detergent inactive.
`O=C(NC(c1ccccc1)c1ccccc1)c1ccc(Br)o1` gave RE007 growth inh inactive, AMA1-RON2 inh inactive, Sm TGR block inactive, AmpC inh no detg inactive and AmpC detergent inactive.
For O=C(/C=C/c1ccc(Cl)cc1)NCCCN1CCOCC1 the results were RE007 growth inh inactive, AMA1-RON2 inh inactive, Sm TGR block inactive, AmpC inh no detg inactive and AmpC detergent inactive.
Screening Cc1c(C(=O)N2CCC(C)CC2)c(S(=O)(=O)N2CCN(c3cccc(Cl)c3)CC2)c(C)n1C returned Sm TGR block inactive and AmpC detergent inactive.
`Nc1nc(CCl)nc(Nc2ccccc2)n1` gave RE007 growth inh inactive, AMA1-RON2 inh inactive, Sm TGR block 39.8µM, AmpC inh no detg inactive and AmpC detergent inconclusive.
`S=C(Nc1ccc2nsnc2c1)N1CCCC1` gave RE007 growth inh inactive, AMA1-RON2 inh inactive, Sm TGR block 40µM, AmpC inh no detg inactive and AmpC detergent inactive.
Screening COc1ccc(C(=O)Oc2cc(N)n(S(=O)(=O)c3ccccc3)n2)cc1 returned RE007 growth inh inactive, AMA1-RON2 inh inactive, Sm TGR block inactive, AmpC inh no detg inactive and AmpC detergent inactive.
For CCOc1ccc(Nc2nc(N)nc(CCl)n2)cc1 the results were RE007 growth inh inactive, AMA1-RON2 inh inactive, Sm TGR block 25.1µM, AmpC inh no detg inactive and AmpC detergent inactive.
Cc1cc(C)nc(SCc2ccc(C(=O)N/N=C/c3ccco3)cc2)n1 was read as RE007 growth inh inactive, AMA1-RON2 inh inactive, Sm TGR block 32µM, AmpC inh no detg inactive and AmpC detergent inactive.
For O=C(NCc1ccccc1Cl)c1ccc(Cn2c(SCc3ccccc3)nc3cccnc32)cc1 the results were Sm TGR block inactive and AmpC detergent inactive.
Screening O=C(NCC1CCCO1)C1CCN(S(=O)(=O)c2cccc3cccnc23)CC1 (stereo unspecified) returned RE007 growth inh inactive, AMA1-RON2 inh inactive, Sm TGR block inactive, AmpC inh no detg 3.16µM and AmpC detergent inactive.
For Cc1cc(C)cc(Cn2ncc(Cl)c(Cl)c2=O)c1 the results were RE007 growth inh inactive, AMA1-RON2 inh inactive, Sm TGR block 2.8µM, AmpC inh no detg inactive and AmpC detergent inactive.
COc1cc2c(cc1OC)CN(C(=O)c1ccccc1C(=O)O)CC2 was read as RE007 growth inh inactive, AMA1-RON2 inh inactive, Sm TGR block 79µM, AmpC inh no detg inactive and AmpC detergent inconclusive.
`CCOC(=O)C1(CCc2ccccc2)CCN(C2CCSCC2)CC1` gave RE007 growth inh inactive, AMA1-RON2 inh inconclusive, Sm TGR block 11µM, AmpC inh no detg inactive and AmpC detergent inactive.
Screening Cc1ccc(/C=C/c2onc(C)c2S(=O)(=O)N2CCC(C(=O)N3CCN(c4ccccc4F)CC3)CC2)cc1 returned Sm TGR block inactive and AmpC detergent inactive.
O=C1NC(=S)S/C1=C\c1coc2ccccc2c1=O was read as RE007 growth inh inactive, AMA1-RON2 inh inactive, Sm TGR block inconclusive, AmpC inh no detg inactive and AmpC detergent inactive.
